From ChEMBL document CHEMBL1157539, “Thousands of chemical starting points for antimalarial lead identification” (Nature, 2010)

Test system: Plasmodium falciparum
Experiment: GSK_TCMDC: Inhibition of Plasmodium falciparum Dd2 in whole red blood cells, using parasite LDH activity as an index of growth. Test compounds present at 2uM
Format: functional

Row | SMILES | Inhibition [%]
1 | CC(C)(CNCc1ccc(Cl)c(Cl)c1)c1nc(-c2ccc(Cl)c(O)c2)c(-c2ccncc2)[nH]1.Cl | 97
2 | CN(CCCCNC(=O)c1cc2ccccc2[nH]1)C1CC2(CCN(C(=O)OC(C)(C)C)CC2)c2ccccc21 (stereo not given) | 75
3 | O=C(/C=C/c1ccc(Cl)c(Cl)c1)NCCCCCN1CCC(NC(=O)Nc2ccc(Cl)cc2F)CC1 | 40
4 | Cn1cc(C2CCN(CCCCNC(=O)c3sc(-c4ccc(C(F)(F)F)cc4)nc3CO)CC2)c2ccccc21 | 15
5 | Cc1ccc(Nc2nc3cc(Nc4ccnc(Nc5ccc(CS(C)(=O)=O)cc5)n4)ccc3o2)cc1 | 66
6 | Br.COc1ccc(CCON2C(=N)N=C(N)NC2(C)C)cc1OC | 93
7 | CC(C)C[C@H](NC(=O)c1ccc(OCCN2CCOCC2)cc1)C(=O)NC(/C=N/N1CCCC1=O)C(C)C (stereo not given in full) | 81
8 | O=C(Nc1ccc2c(c1)CCN2C1CCN(Cc2csc3ccccc23)C1)c1ccco1 (stereo not given) | 95
9 | CN1CCC(Oc2ccc(CN3CC[C@H](NC(=O)c4ccc(Cl)c(F)c4)C3)c3ccccc23)C1.O=C(O)C(F)(F)F (stereo not given in full) | 65
10 | Cc1cc(N(C)CCCN(C)C)nc(Nc2ccc(Br)cc2)n1 | 84
11 | COc1ccc(NC(=O)Nc2ccc(-c3ccccc3)cc2Cl)cc1N1CCN(C)CC1 | 30
12 | Fc1cccc(Nc2nc(NCc3ccc4ccsc4c3)nc(Nc3cccc(F)c3)n2)c1 | 11
13 | CO/C(=C\C=C\c1cc2cc(Cl)c(Cl)cc2[nH]1)C(=O)NCCCN1CCCC[C@H]1C | 91
14 | CC(C)(C)c1ccc(NC(=O)c2ccc(CN3CCCN(Cc4ccc(F)cc4)CC3)cc2)cc1.O=C(O)C(F)(F)F | 7
15 | CC1(C)N=C(N)N=C(N)C1c1ccc(Cl)cc1.Cl (stereo not given) | 0
16 | O=C(/C=C/c1ccc(Cl)c(Cl)c1)NCCCCCCN1CCN(C(=O)Nc2ccc(C(F)(F)F)cc2)CC1 | 44
17 | O=C(c1cccc(-c2noc(C(F)(F)F)n2)c1)N1CCN(c2ccncc2)CC1 | 56
18 | COc1cccc(CCc2ccc(O)c3c2C[C@H]2C[C@H]4[C@H](N(C)C)C(O)=C(C(N)=O)C(=O)[C@@]4(O)C(O)=C2C3=O)c1.Cl | 67
19 | Nc1c2c(nc3ccccc13)C(=Cc1ccc(O)cc1)CCC2 | 6
20 | O=C(Nc1cccc(CN2CCCN(Cc3ccc4c(c3)OCO4)CC2)c1)c1ccc(Cl)c(Cl)c1.O=C(O)C(F)(F)F | 10

Row | SMILES | Inhibition [%]
21 | O=C(NCCNc1ccnc(Nc2ccc(F)cc2)n1)Nc1ccc2c(c1)OCO2 | 3
22 | COc1ccc(CCNCCCCCCNCCc2ccc(Cl)c(Cl)c2)cc1OC.Cl | 10
23 | CCC1CCCCN1S(=O)(=O)c1ccc(NC(=O)c2cc(C)on2)cc1 (stereo not given) | 53
24 | COc1ccc2nccc([C@@H](O)CN3CCC(NCc4cc5ccccc5nc4O)CC3)c2c1.Cl | 0
25 | Cc1c(C)c2c(c(C)c1O)CC[C@@](C)(C(=O)N1CCC(CCN3CCC(c4c[nH]c5ccccc45)CC3)CC1)O2 | 91
26 | O=C(Nc1ccc(OC2CCN(Cc3ccsc3)CC2)c(Cl)c1)c1ccco1.O=C(O)C(F)(F)F | 85
27 | COc1ccc2nccc([C@@H](O)CN3CCC(NCc4ccc5nc[nH]c(=O)c5c4)CC3)c2c1.O=C(O)C(=O)O | 4
28 | O=C(O)C(F)(F)F.O=[N+]([O-])c1ccc(Oc2ccccc2CNCC2CCN(CC3CCCCC3)CC2)cc1 | 28
29 | COc1ccc(CCNC(=O)c2ccc(-n3cc(NC(=O)c4cccnc4)cn3)cc2)cc1OC | 89
30 | CC(C)N1CCC(N(Cc2ccc(-c3ccc(C(F)(F)F)cc3)cc2)C(=O)Cn2c(SCc3cccc(F)c3F)cc(=O)c3c2CCC3)CC1.O=C(O)C(O)C(O)C(=O)O | 42
31 | COc1cc(C)nc2ccc(NC(=O)Nc3ccc([N+](=O)[O-])cc3C)cc12 | 52
32 | CCNc1cc(C(=O)N[C@@H](Cc2ccccc2)[C@H](O)CNC2(Cc3cccc(Cl)c3)CCC2)cc(N2CCCCS2(=O)=O)c1.Cl | 83
33 | Cl.NCc1ccc(Nc2nccc(Nc3ccc(-c4ccccc4)cc3)n2)cc1 | 98
34 | CN(C)c1ccc(-c2csc(C(=O)NC3CCN(Cc4ccc(C(C)(C)C)cc4)C3)c2)cc1.O=C(O)C(F)(F)F (stereo not given) | 50
35 | COc1ccc2nc3cc(Cl)ccc3c(NCCO)c2c1.Cl | 93
36 | CC(C)CNCc1cccc(-c2cccc(CN(CCCN3CCN(C)CC3)C(=O)/C=C/c3ccccc3)c2)c1.O=C(O)C(F)(F)F | 88
37 | COc1cccc(C=NN=c2cc(C)[nH]c3ccccc23)c1 | 46
38 | NC1CCN(CCNCc2cccc(-c3ccc(-c4nc5cc(C(F)(F)F)ccc5[nH]4)cc3)c2)C1.O=C(O)C(F)(F)F (stereo not given) | 75
39 | CC(Cc1ccc(NC(=O)c2ccc(CNCc3ccccc3)cc2)cc1)N(CCc1cccc(Cl)c1)C(=O)OC(C)(C)C (stereo not given) | 2
40 | COc1ccc(CNC(=O)c2cnc3c(O)cccc3c2Nc2cccc(NC(=O)c3ccc(F)cc3)c2)cc1.O=C(O)C(F)(F)F | 65
